Sampled rows, rich in hits. Any-hit rate of the full collection: about 27%.
CYP2C9 activ: human CYP2C9 activators, primary screen, biochemical, luminescence. 96,000 tested, 1.4% active. recombinant CYP2C9, luciferin-H conversion; stronger effect = higher value; factor 1 = untreated enzyme, 0 = blocked. Cytochrome P450 2C9 (Homo sapiens), P11712. activation factor at 5 µM;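 active = activation factor of 2 or more for CYP2C9 at a 5 µM dose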;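 also: 0 = sulfaphenazole-blocked wells and 1 = vehicle-only wells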
CYP2C9 inhib: blockers of cytochrome P450 2C9 activity – biochemical, luminescence, ADME assay, primary screen; P11712; CYP2C9 Supersomes, luciferin-H conversion; inhibition, % at 5 µM; 96,000 tested, 20% active; AID 777, 2007;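 active = blocking of liver enzyme CYP2C9 beyond about 50% at 5 µM, limit read from the data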
Cav32 inh: Cav3.2 calcium influx blockers – cell-based, Fluo-4 calcium fluorescence, FDSS, MLSMR library, primary screen; Voltage-dependent T-type calcium channel subunit alpha-1H (Homo sapiens), O95180; Cav3.2-expressing cells; stronger effect = lower value; B-score at 10 µM; 100,000 tested, 4% active; AID 449739, 2010;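 active = single-dose well whose peak fluorescence ratio is a statistical outlier from its plate by either plate-standardised score or position-corrected B-score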
CYP2C19 act: human CYP2C19 activators, primary screen, biochemical, luminescence | recombinant CYP2C19, luciferin-H EGE luminescence; stronger effect = higher value; 0 = fully inhibited enzyme, 1 = untreated enzyme | activation factor at 5 µM | 96,000 tested, under 10 active;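 active = activation factor of at least 2 at 5 µM in the primary screen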;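 also: 0 = wells with 2.5 mM tranylcypromine and 1 = vehicle-only wells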
CYP2C19 inh: blockers of cytochrome P450 2C19 activity – biochemical, luminescence, ADME assay, primary screen | P33261 | CYP2C19 Supersomes, luciferin-H EGE luminescence, 30 min | inhibition, % at 5 µM | 96,000 tested, 21% active | AID 778, 2007;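 active = CYP2C19 inhibition above a set limit at 5 µM in the primary screen, cut at about 50% in these data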;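 also: plate controls were negative control wells for no effect and 2.5 mM tranylcypromine positive control for full effect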
Active calls of the source: *; . = not tested or not shown.

SMILES	CYP2C9 activ	CYP2C9 inhib	Cav32 inh	CYP2C19 act	CYP2C19 inh
COc1ccc(OC)c(-c2nnc(SCC(=O)N3CCCc4ccccc43)o2)c1	0.7	25.6	.	0	98.1*
CCn1c(SCC(=O)c2ccc(NS(=O)(=O)c3ccccc3)cc2)nnc1-c1cccs1	0.1	94.0*	-0.538	0.8	22.1
Cc1ccccc1-n1ncc2c(SCC(=O)N3c4ccccc4CC3C)ncnc21 (stereo not drawn)	0.4	61.5*	-0.666	0.7	34.4
CCCn1c(SCC(=O)Nc2sc(C)c(C)c2C#N)nnc1C(C)C	0.8	22.1	1.65	0.2	75.3*
CCN(CC)S(=O)(=O)c1cccc(-c2nnc(SCCOc3ccccc3)o2)c1	1.4	-38.4	-4.16*	0.1	93.8*
CC(C)CCN(C)C1CCN(S(=O)(=O)c2cccc(C(F)(F)F)c2)CC1	0.7	28.3	.	0.5	52.1*
CO[C@H]1C=CO[C@@]2(C)Oc3c(C)c(O)c4c(O)c(c5c(nc6cc(C)ccn65)c4c3C2=O)NC(=O)C(C)=CC=C[C@H](C)[C@H](O)[C@@H](C)[C@@H](O)[C@@H](C)[C@H](OC(C)=O)[C@@H]1C	.	.	-0.0208	.	.
O=S(=O)(NC1CCCC1)c1ccc(S(=O)(=O)N(Cc2cccs2)CC2CCCO2)cc1 (stereo not drawn)	0	97.3*	-2.1	0	96.6*
O=S(=O)(Nc1ccc(F)cc1)c1ccc(NC(=S)Nc2ccccc2)cc1	0.1	85.6*	.	0.4	57.3*
O=C1c2ccccc2C(=O)C1c1ccnc2ccccc12	.	.	-1.02	.	.
CN1CC[n+]2cnc3ccccc3c21	1.2	-16.2	-0.407	1.2	-22.9
Cc1ccc2cc(CN(CCN3CCOCC3)Cc3nnnn3Cc3ccco3)c(=O)[nH]c2c1C	0.3	68.6*	-0.139	0.6	37.5
O=C1NCCN1Cc1ccc(F)cc1	1.1	-5.8	0.564	0.9	14.4
Cc1ccc(CN2CN(S(=O)(=O)c3cccs3)c3nc4ccccc4nc32)cc1	0.4	55.8*	.	1.1	-5.7
Cc1onc(-c2ccccc2)c1C(=O)Nc1cccc(OC(C)C)c1	0.7	32.5	-0.987	0.7	32.0
Cc1nc(SCC(=O)Nc2ccc3c(c2)OCCO3)c2oc3ccccc3c2n1	0.3	73.0*	-0.482	0	96.4*
O=C(N/N=C/c1cccc(C(F)(F)F)c1)C1CCN(c2ncc(C(F)(F)F)cc2Cl)CC1	1.6	-60.7	0.0182	1.1	-11.4
CCCCN(C)c1nc(-c2ccco2)c2c(c1C#N)CC(C)(C)OC2	0.7	31.6	-3.8*	1.1	-9.1
Cc1ccc(C2(C)NC(=O)N(CC(=O)NC(=O)NC3CCCC3)C2=O)cc1 (stereo not drawn)	0.8	16.4	.	0.8	16.6
O=C(c1ccco1)N1CCN(C(c2ccccc2Cl)c2nnnn2CC2CCCO2)CC1 (stereo not drawn)	1.1	-8.9	0.317	1.1	-11.0
O=C(Cn1cnc2c(nnn2Cc2ccccc2F)c1=O)NCc1ccco1	1.1	-14.8	.	1	0.3
C=C1CCN(c2ccc(C(=O)NCCC)cc2[N+](=O)[O-])CC1	.	.	0.271	.	.
COc1ccccc1OCC(O)CN1C(=O)NC(C)(C)C1=O (stereo not drawn)	0.6	36.2	0.00169	0.5	49.7
CCOc1ccc(C2N(c3cc(Cl)ccc3OC)C(=O)C3CCCN32)cc1OC (stereo not drawn)	1.3	-34.5	-0.0168	0.3	72.0*
O=C(Nc1ccc(NC(=O)c2sc3ccccc3c2Cl)cc1Cl)c1ccco1	1.1	-8.8	.	0.8	22.0
SMILES	CYP2C9 activ	CYP2C9 inhib	Cav32 inh	CYP2C19 act	CYP2C19 inh
O=C(/C=C/c1ccc(Cl)cc1Cl)NCCN1CCOCC1	1.2	-15.6	0.159	0.9	9.2
COc1ccc(C(c2nnnn2Cc2ccc(F)cc2)N2CCN(c3ccc(OC)cc3)CC2)cc1 (stereo not drawn)	0.5	49.8	.	0.6	37.6
COc1ccc2nc(SCc3nc(N)nc(Nc4ccccc4)n3)[nH]c2c1	0	98.2*	-0.855	0.2	81.3*
O=C(Nc1nnc(C(F)(F)F)s1)c1ccc(N2C(=O)C3C4C=CC(C4)C3C2=O)cc1 (stereo not drawn)	0.7	29.5	0.00412	1.1	-9.4
Cc1ccccc1NC(=O)c1cccc(OCc2c(C)noc2C)c1	0.8	20.4	0.444	0.8	24.4
COc1cc(/C=N\NC(=O)c2sc(N)nc2C)cc(OC)c1OC	1.1	-13.9	1.91	1.1	-9.0
COc1ccc(S(=O)(=O)N(Cc2cc3ccc(OC)cc3[nH]c2=O)CC2COCCO2)cc1 (stereo not drawn)	0.3	74.8*	0.427	0.7	30.1
COc1ccc(C(=O)CN2C(=O)c3ccccc3C2=O)c(OC)c1C	0.3	71.7*	-5.23*	0.2	83.4*
CCOC(=O)c1c(Nc2ccccc2N)cc(C)nc1C	0.9	5.5	0.838	0.3	71.9*
CCOc1cccc(SCc2noc(C(=O)NCCOC)c2C(=O)O)c1	0.6	37.1	0.596	0.9	5.7
COCCCNc1ncnc2nc[nH]c12	1	-3.1	.	1.1	-6.3
CC(C)c1ccc(NC(=O)CSc2nnc(-c3ccccn3)n2C)cc1	0.6	39.6	.	0.9	14.6
CN(CC(=O)N1CCc2ccccc21)S(=O)(=O)c1ccc(Br)s1	1.2	-23.4	-2.54	0.1	93.8*
Cc1occc1C(=O)N1CCN(Cc2ccccc2)CC1	0.7	32.8	0.176	0.1	89.7*
COc1ccc(C2CC(=O)c3cnc(Nc4cc(C)cc(C)c4)nc3C2)cc1 (stereo not drawn)	0.8	22.6	-1.1	0.8	18.2
CCCc1cc(C(=O)Nc2cccc(Cl)c2)no1	0.9	8.5	-2.83	0.3	66.1*
CCOC(=O)CCC(NC(=O)c1ccc(NCN2C(=O)c3ccccc3C2=O)cc1)C(=O)OCC (stereo not drawn)	0.4	55.2*	0.518	0.8	17.8
O=C(Nc1ccccc1C(=O)OC1CCOC1=O)c1ccco1 (stereo not drawn)	0.9	12.5	-0.548	1	-0.4
c1ccc(Cn2nnnc2C(c2cccnc2)N2CCN(c3ccccc3)CC2)cc1 (stereo not drawn)	0.8	19.0	0.153	0.9	14.5
COc1ccc(CNc2nc3c(c(C(F)(F)F)n2)CCCCC3)cc1	0.5	53.1*	-2.52	0.7	30.7
C/C(=N\NC(=O)COc1ccc([N+](=O)[O-])cc1)C(C)(C)C	0.9	8.2	0.515	0.8	22.6
CCn1c(SCC(=O)N2CCN(c3ccccc3)CC2)nnc1-c1ccncc1	.	.	0.551	.	.
CCc1nc(SCC(=O)c2ccc(Cl)s2)c2oc3ccccc3c2n1	0.3	75.0*	-1.26	0.6	41.5
COc1ccc(N2CCN(C(=S)Nc3cc(C)cc(C)c3)CC2)cc1	1	-3.3	0.388	0.9	11.0
CCSC(=Nc1ccccc1)C1=C(O)COC1=O	0.9	5.1	0.585	1	1.4
COC(C(=O)Nc1cccc(F)c1)c1ccccc1 (stereo not drawn)	0.8	23.2	-0.145	0.5	50.3*
COCCn1c(SCC(=O)Nc2cccc(C(=O)OC)c2)nc2ccccc2c1=O	0.4	55.6*	-0.834	0.7	28.5
CC(C)(C)NC(=O)COC(=O)Cc1ccc(Cl)cc1	1.1	-8.9	-0.0864	0.7	29.8

Assay outcomes from PubChem BioAssay.
